Values joined by “and” are separate entries in the source; they are usually repeats but may differ in a detail not shown here. Equal entries are not always repeated. The panel holds about 83,000 compounds, 20% with a hit somewhere; the sample as a whole holds those more often.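 Treatment: one concentration, 48 hours, 96-well format. Scoring: percent growth, with anything below 10 considered active.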 Active and inactive are the calls of the source.

Among the test systems are DU-145 prostate; K-562 leukemia; MALME-3M melanoma; MDA-MB-231 breast; SF-268 CNS; SF-295 CNS; SF-539 CNS; UACC-257 melanoma; M14 melanoma; RXF 393 renal.
Assay in all cases: NCI-60 one-dose screen, 48 h (100 = growth as untreated, 0 = no growth, -100 = all killed)
Holding throughout (conditions): 10 µM unless noted

On to `CC(=O)N1N=C(c2ccc(Nc3nc(Nc4ccc(F)cc4)nc(Nc4ccc(Cl)cc4)n3)cc2)CC1c1ccc(N(C)C)cc1` (configuration not stated), for which the growth with DU-145 prostate was 5.71% (active); with K-562 leukemia, 23.8% (inactive); in the test with MALME-3M melanoma it was 62.7% (inactive); in the test with MDA-MB-231 breast, 51% (inactive); with SF-268 CNS it was 68.8% (inactive); in the test on SF-295 CNS, 1.56% (active). Besides, the figures for the growth in the test with SF-539 CNS, with UACC-257 melanoma and with M14 melanoma were 67.9% (inactive), 46.8% (inactive) and 41.4% (inactive), respectively.
On to `CCOC(=O)C1=C(C)N=C2SC=C(c3ccc(F)cc3)N2[C@H]1c1cn(-c2ccccc2)nc1-c1ccc(Cl)cc1`, for which the growth in the test with DU-145 prostate was 104% (inactive); in the test with K-562 leukemia, 102% (inactive); with MALME-3M melanoma, 100% (inactive); in the test with MDA-MB-231 breast it was 88.5% (inactive); with RXF 393 renal, 97.1% (inactive); in the test on SF-268 CNS, 92.4% (inactive). The growth was 99% (inactive) in the test with SF-295 CNS, 101% (inactive) with SF-539 CNS, 81.5% (inactive) with UACC-257 melanoma and 98.6% (inactive) in the test on M14 melanoma.
Regarding `COc1c(NC=O)c2c(c([N+](=O)[O-])c1OC)C(=O)OC2`, the growth with DU-145 prostate is 130% (inactive) and 119% (inactive); in the test on K-562 leukemia, 125% (inactive) and 102% (inactive); in the test with MDA-MB-231 breast, 104% (inactive) and 89.8% (inactive); with RXF 393 renal it was 113% (inactive) and 105% (inactive); in the test on SF-268 CNS, 112% (inactive) and 105% (inactive); in the test with SF-295 CNS, 109% (inactive) and 96.4% (inactive). In addition, the growth with SF-539 CNS is 120% (inactive) and 87.3% (inactive); in the test with UACC-257 melanoma it was 97.4% (inactive) and 111% (inactive); in the test on M14 melanoma, 104% (inactive) and 100% (inactive).
Turning to `Cc1ccc(C(=O)N(CCCN)[C@@H](c2nc3cc(Cl)ccc3c(=O)n2Cc2ccccc2)C(C)C)cc1`, the growth in the test with DU-145 prostate is 1.24% (active); with K-562 leukemia it was -30.6% (active); with MALME-3M melanoma it was -79% (active); in the test on MDA-MB-231 breast it was -75.7% (active); in the test on RXF 393 renal, 6.94% (active); in the test with SF-268 CNS it was -21.8% (active). The growth was -60.4% (active) in the test on SF-295 CNS, -75.2% (active) in the test with SF-539 CNS, -56.6% (active) with UACC-257 melanoma and -65.2% (active) with M14 melanoma.
`COc1ccc(/C=N\Nc2nc(SCC(C)C)nc(-c3ccc(OC)cc3)c2C#N)cc1`: the growth in the test on DU-145 prostate is 65.2% (inactive); in the test with K-562 leukemia, 74.6% (inactive); with MALME-3M melanoma, 60.1% (inactive); in the test on MDA-MB-231 breast it was 43.5% (inactive); in the test with RXF 393 renal, 34.5% (inactive); with SF-268 CNS, 50.9% (inactive). Moreover, the growth was -5.63% (active) in the test with SF-295 CNS, 52.6% (inactive) with SF-539 CNS, 88.1% (inactive) in the test on UACC-257 melanoma and 77.6% (inactive) in the test on M14 melanoma.
On to `Cn1cc(C2=C(c3cccc4ccccc34)C(=O)NC2=O)c2cc(Br)ccc21`, for which the growth in the test with DU-145 prostate was 110% (inactive); in the test on K-562 leukemia it was 87.2% (inactive); in the test on MALME-3M melanoma, 143% (inactive); with MDA-MB-231 breast, 113% (inactive); with RXF 393 renal, 102% (inactive); in the test on SF-268 CNS, 102% (inactive). The growth in the test on SF-295 CNS was 102% (inactive); in the test on SF-539 CNS, 121% (inactive); with UACC-257 melanoma, 138% (inactive); in the test on M14 melanoma it was 114% (inactive).
Consider `CCNC(=O)Nc1ncccc1OCc1ccc(F)cc1`, for which the growth with DU-145 prostate is 97.8% (inactive); in the test with K-562 leukemia it was 99.6% (inactive); in the test on MALME-3M melanoma it was 106% (inactive); with MDA-MB-231 breast, 115% (inactive); with RXF 393 renal, 125% (inactive); with SF-268 CNS, 94.3% (inactive). Besides, the growth in the test with SF-295 CNS was 97.8% (inactive); in the test with SF-539 CNS, 102% (inactive); in the test with UACC-257 melanoma, 102% (inactive); in the test on M14 melanoma it was 109% (inactive).
For `N#Cc1c(N)nnn1Cc1cc(=O)oc2ccc(O)cc12`, the growth in the test with DU-145 prostate was 108% (inactive); in the test with K-562 leukemia, 96.1% (inactive); in the test on MALME-3M melanoma, 108% (inactive); in the test on MDA-MB-231 breast it was 112% (inactive); with RXF 393 renal, 98.8% (inactive); in the test on SF-268 CNS, 103% (inactive). Also, the growth in the test with SF-295 CNS is 102% (inactive); in the test on SF-539 CNS it was 104% (inactive); with UACC-257 melanoma, 101% (inactive); in the test with M14 melanoma, 105% (inactive).
As for `Cc1cnc(C(=O)NNc2nc3sc4c(c3c(=O)[nH]2)C(C)CCC4)cn1` (configuration not stated), the growth in the test with DU-145 prostate was 22.6% (inactive); in the test on K-562 leukemia, 14% (inactive); in the test on MALME-3M melanoma it was 15.9% (inactive); in the test on MDA-MB-231 breast, 42.8% (inactive); with RXF 393 renal, 6.15% (active); in the test with SF-268 CNS, 16.7% (inactive). The growth is 23.4% (inactive) in the test on SF-295 CNS, 10.1% (inactive) in the test with SF-539 CNS, 1.78% (active) with UACC-257 melanoma and 0.29% (active) in the test with M14 melanoma.
Consider `O=C(/C=C/c1ccc([N+](=O)[O-])cc1)c1ccccc1`, for which the growth was 97.3% (inactive) in the test on DU-145 prostate; 44.1% (inactive) in the test on K-562 leukemia; 107% (inactive) in the test on MALME-3M melanoma; 102% (inactive) with MDA-MB-231 breast; 91.1% (inactive) in the test on RXF 393 renal; 92% (inactive) in the test on SF-268 CNS. Besides, the growth with SF-295 CNS was 93.4% (inactive); in the test with SF-539 CNS, 92.3% (inactive); in the test with UACC-257 melanoma, 89.1% (inactive); in the test on M14 melanoma it was 92.2% (inactive).
With `CN1CCN(c2ccc(/C=C/C(=O)c3ccc(O)cc3)cc2)CC1`, the growth was 93.2% (inactive) in the test with DU-145 prostate; 90.1% (inactive) with K-562 leukemia; 99% (inactive) with MALME-3M melanoma; 94.8% (inactive) in the test with MDA-MB-231 breast; 95.3% (inactive) in the test with RXF 393 renal; 95.8% (inactive) in the test with SF-268 CNS. The growth was 95.1% (inactive) in the test on SF-295 CNS, 91.9% (inactive) in the test on SF-539 CNS, 96.1% (inactive) in the test on UACC-257 melanoma and 95.8% (inactive) in the test on M14 melanoma.
With `CCN(CC)CCOc1ccc(/C(=C(\Cl)c2ccccc2)c2ccccc2)cc1`, the growth is 74.6% (inactive) and 103% (inactive) in the test with DU-145 prostate; -2.92% (active) and 28% (inactive) in the test on K-562 leukemia; -18.7% (active) in the test with MALME-3M melanoma; 1.62% (active) and 26.1% (inactive) in the test on MDA-MB-231 breast; -58.3% (active) and -26.6% (active) in the test with RXF 393 renal; 62.8% (inactive) and 103% (inactive) with SF-268 CNS. Besides, the growth in the test on SF-295 CNS is -23.1% (active); in the test with SF-539 CNS, -5.76% (active) and 29.9% (inactive); with UACC-257 melanoma, -57.9% (active) and 45.8% (inactive); in the test with M14 melanoma it was -36.2% (active) and 43.3% (inactive).
In the case of `COc1cc2c(cc1OCCCOC1=C=C=C(c3ccc4c(c3)c3cc(-c5ccc(OCCCOc6cc7c(cc6OC)C(=O)N6CCC[C@H]6C=N7)cc5)ccc3n4S(=O)(=O)c3ccc(C)cc3)C=C1)N=C[C@@H]1CCCN1C2=O`, the growth in the test on DU-145 prostate is -66.5% (active); in the test with K-562 leukemia, 8.45% (active); in the test with MALME-3M melanoma it was 240% (inactive); in the test on MDA-MB-231 breast, 23.3% (inactive); in the test on SF-268 CNS, -41.8% (active); in the test with SF-295 CNS it was -26% (active). The figures for the growth with SF-539 CNS, in the test with UACC-257 melanoma and in the test with M14 melanoma were 13.3% (inactive), 52.6% (inactive) and 22.2% (inactive), respectively.

For the origin of these results see PubChem BioAssay (NCI).
